In PubChem BioAssay (NCATS):
Inconclusive results are not listed. Unmarked numbers belong to inactive results. The source made the active and inactive calls. Calls follow the shape of the full dose curve; tested in HEK293 reporter line.

Experiment: qHTS for Inhibitors of the Functional Ribonucleoprotein Complex (vRNP) of Lassa (LASV) Arenavirus: LASV Primary Screen - GLuc reporter signal (AID 1347082); also: nearly all actives have a fitted effect of over 60% in size
Settings: LASV minigenome vRNP, Gaussia luciferase reporter; series mostly up to 57.5 µM; activity change, negative = inhibition: at the top concentration
% is scaled to controls: 0 for no effect and ±100 for the full control effect; potency is read from the fitted curve at half-maximal effect.

Row | Structure (SMILES) | activity change, negative = inhibition | Potency
1 | CC(C)(C)c1cc(NC(=O)Nc2ccc(-c3cn4c(n3)sc3cc(OCCN5CCOCC5)ccc34)cc2)no1 | -21% | 
2 | N#Cc1ccc(NC(=O)Nc2ccccc2Br)c2n[nH]nc12 | 3.7% | 
3 | Cc1ccnc(NS(=O)(=O)c2ccc(NC(=O)Nc3ccc(S(=O)(=O)Nc4nccc(C)n4)cc3)cc2)n1 | -3.56% | 
4 | O=c1[nH]nc(Sc2ncc([N+](=O)[O-])s2)n1-c1ccc2c(c1)OCCO2 | -26.3% | 
5 | N#Cc1ccc(COC[C@H]2O[C@@H](n3c(NCc4ccc(Cl)c(Cl)c4)nc4c(N)ncnc43)[C@@H](O)[C@@H]2O)cc1 | -3.68% | 
6 | CC(C)OC(=O)C1=CN(C(=O)c2ccc(F)c(F)c2)CC(C)(C)c2c1[nH]c1ccccc21 | -21.8% | 
7 | C=C[C@@H]1CN2CCC1C[C@H]2[C@H](O)c1ccnc2ccccc12 (stereo not given in full) | -22.6% | 
8 | O=c1cc(N2CCOCC2)oc2c(-c3cccc4c3sc3ccccc34)cccc12 | -4.47% | 
9 | CC(C)(N)C(=O)N[C@H](COCc1ccccc1)C(=O)N1CCC2(CC1)CN(S(C)(=O)=O)c1ccccc12 | -31.3% | 
10 | CS(=O)(=O)c1ccc(C(=O)Nc2ccc(Cl)c(-c3ccccn3)c2)c(Cl)c1 | 18.7% | 
11 | COc1cc2nccc(Oc3ccc(NC(=O)Nc4cc(C)on4)c(Cl)c3)c2cc1OC |  | 34.3 µM (active)
12 | Cc1cnc(Nc2ccc(OCCN3CCCC3)cc2)nc1Nc1cccc(S(=O)(=O)NC(C)(C)C)c1 | -1.82% | 
13 | CCN(CC)c1ccc(C(=C2C=CC(=[N+](CC)CC)C=C2)c2cc(S(=O)(=O)O)ccc2S(=O)(=O)[O-])cc1 | -1.83% | 
14 | CNc1nccc(-c2cccnc2Oc2cc(C(=O)Nc3cccc(C(F)(F)F)c3)ccc2C)n1 | -38.3% | 
15 | CNC(=O)c1cc(Oc2ccc(NC(=O)Nc3ccc(Cl)c(C(F)(F)F)c3)c(F)c2)ccn1 | -12.6% | 
16 | Cn1c(NCCN(CCO)CCCc2ccc([N+](=O)[O-])cc2)cc(=O)n(C)c1=O | -0.27% | 
17 | O=C(O)c1ccc(-c2cc3cccnc3c(-c3ccc4nonc4c3)n2)cc1 | -17.2% | 
18 | Cc1cccc(-c2[nH]ncc2-c2ccc3ncccc3n2)n1 | -0.104% | 

Row | Structure (SMILES) | activity change, negative = inhibition | Potency
19 | CN1C(=O)c2ccccc2C1=O | -6.68% [at 115 µM] | 
20 | CN1CCN(CCOc2cc(OC3CCOCC3)c3c(Nc4c(Cl)ccc5c4OCO5)ncnc3c2)CC1 | 3.18% | 
21 | O=S(=O)(N=Cc1c(O)ccc2ccccc12)c1cccs1 | 24.6% | 
22 | COC[C@H]1OC(=O)c2coc3c2[C@@]1(C)C1=C(C3=O)[C@@H]2CC[C@H](O)[C@@]2(C)C[C@@H]1OC(C)=O | -9.95% | 
23 | COc1cc2c(cc1OC)[C@@H]1C(=O)c3ccc4c(c3O[C@@H]1CO2)C=CC(C)(C)O4 |  | 0.153 µM (active)
24 | O=C(C1CC1)N1CC[C@@H](Cn2c(-c3ccc(-c4ccc5occc5c4)cc3)nc3cnccc32)C1 | -31.9% | 
25 | O=C(Nc1ccc(F)c(C(F)(F)F)c1)Nc1nnc(-c2ccncc2)s1 | -20.4% | 
26 | Cc1ccc(F)c(NC(=O)Nc2ccc(-c3cccc4[nH]nc(N)c34)cc2)c1 | -25.8% | 
27 | CNCc1ccc(-c2[nH]c3cc(F)cc4c3c2CCNC4=O)cc1 | -20.5% | 
28 | Fc1cc(-c2cccc3ncc(-c4cnn(C5CCNCC5)c4)nc23)cc(F)c1CN1CCOCC1 |  | 24.3 µM (active)
29 | NC(=O)c1c(OCc2c(F)cc(Br)cc2F)nsc1NC(=O)NCCCCN1CCCC1 | -0.179% | 
30 | CC(C)Oc1cc(Nc2nc(N[C@@H](C)c3ccc(F)cn3)ncc2Cl)[nH]n1 | 18.4% | 
31 | COCCNCCCn1c(C(=O)CF)c(-c2ccc(C)cc2)c2c(N)ncnc21 | -9.48% | 
32 | COCC(=O)NCC=Cc1ccc2ncnc(Nc3ccc(Oc4ccc(C)nc4)c(C)c3)c2c1 |  | 43.2 µM (active)
33 | O=C(c1cc(Cc2n[nH]c(=O)c3ccccc23)ccc1F)N1CCN(C(=O)C2CC2)CC1 | -31.8% | 
34 | COc1c(Cl)cc2c([nH]c3cnccc32)c1NC(=O)c1cccnc1C | -8.08% | 
35 | CCOc1ccn(-c2ccc(F)cc2)c(=O)c1C(=O)Nc1ccc(Oc2ccnc(N)c2Cl)c(F)c1 | -38.2% | 
